Composite z-score and z-score data for 5 compounds are collected here from PubChem BioAssay.

Each structure is given as a SMILES string. Active and inactive are the calls of the source. Unless noted, how the calls were made is not given here.

Experiment [1] can be described thus: anti-His antibody binders, primary screen, artefact control for SMM control protein annotation, biochemical, small-molecule microarray, 635 nm fluorescence (AID 1128).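 Further: score merges feature fluorescence with signal-to-noise for each printed compound spot.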 The settings on record: anti-His Alexa647 antibody binding, higher = more signal.
In experiment [2] the test system is Human papillomavirus type 1a E7 protein (residues 1-88). Briefly: HPV1a E7 small-molecule binders, primary screen, biochemical, small-molecule microarray, residues 1-88, 635 nm (AID 1129). The conditions noted are these: small-molecule microarray binding, fluorescence 635 nm; higher = more signal.
The target of experiment [3] is Focal adhesion kinase 1 (Homo sapiens) (UniProt Q05397). Briefly: small-molecule microarray binders of FAK, primary screen, biochemical, 635/667 nm fluorescence, BSA, DTT (AID 1130).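 Further: composite of spot emission at 667 nm and signal to noise over triplicate slides.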 The conditions noted are these: PTK2 binding, 635 nm fluorescence, higher = more signal.
Focal adhesion kinase 1 (Homo sapiens), sequence (Q05397 whole entry, looked up): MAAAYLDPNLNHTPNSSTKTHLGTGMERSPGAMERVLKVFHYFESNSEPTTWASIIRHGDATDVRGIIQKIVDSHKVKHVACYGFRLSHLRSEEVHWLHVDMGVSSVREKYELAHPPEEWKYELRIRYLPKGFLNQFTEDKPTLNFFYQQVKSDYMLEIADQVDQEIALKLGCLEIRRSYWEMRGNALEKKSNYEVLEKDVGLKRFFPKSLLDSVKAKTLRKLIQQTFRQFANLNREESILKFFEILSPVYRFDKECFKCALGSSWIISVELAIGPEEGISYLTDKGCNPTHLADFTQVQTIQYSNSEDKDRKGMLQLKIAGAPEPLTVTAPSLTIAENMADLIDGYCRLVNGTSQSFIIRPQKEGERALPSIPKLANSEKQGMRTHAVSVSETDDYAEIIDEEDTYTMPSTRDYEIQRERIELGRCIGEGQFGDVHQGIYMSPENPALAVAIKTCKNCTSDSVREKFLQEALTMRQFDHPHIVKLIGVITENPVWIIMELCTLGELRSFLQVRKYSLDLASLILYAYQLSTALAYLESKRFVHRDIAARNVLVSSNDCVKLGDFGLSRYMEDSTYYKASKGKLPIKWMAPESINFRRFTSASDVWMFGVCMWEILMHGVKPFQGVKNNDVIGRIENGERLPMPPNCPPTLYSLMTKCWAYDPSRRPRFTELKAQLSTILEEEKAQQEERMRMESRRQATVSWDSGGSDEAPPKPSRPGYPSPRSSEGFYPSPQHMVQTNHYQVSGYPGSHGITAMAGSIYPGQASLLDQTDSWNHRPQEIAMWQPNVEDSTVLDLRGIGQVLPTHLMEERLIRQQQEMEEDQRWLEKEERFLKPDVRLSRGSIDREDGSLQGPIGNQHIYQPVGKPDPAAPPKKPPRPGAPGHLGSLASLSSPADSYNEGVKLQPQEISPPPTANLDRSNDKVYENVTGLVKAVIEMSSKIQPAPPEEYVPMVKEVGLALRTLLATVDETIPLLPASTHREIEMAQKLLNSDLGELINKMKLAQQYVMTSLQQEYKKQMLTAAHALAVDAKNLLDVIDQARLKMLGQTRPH
Experiment [4] deals with Fibrinogen (Alexa647-labelled). Briefly: fibrinogen binders on compound microarrays, profiling panel, artefact control for SMM control-protein annotation, biochemical, small-molecule microarray, 635/667 nm fluorescence (AID 1131).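 Further: z-score merges 667 nm fluorescence with per-spot signal-to-noise over triplicate slides.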 The settings on record: fibrinogen-A647 binding fluorescence, higher = more signal.
Experiment [5] deals with Follistatin (Homo sapiens) (UniProt P19883). Briefly: follistatin binders on small-molecule microarrays, primary screen, biochemical, small-molecule microarray, 635/667 nm fluorescence (AID 1132). The conditions noted are these: FST binding, 635 nm fluorescence, higher = more signal.
Follistatin (Homo sapiens), sequence (P19883 whole entry, looked up): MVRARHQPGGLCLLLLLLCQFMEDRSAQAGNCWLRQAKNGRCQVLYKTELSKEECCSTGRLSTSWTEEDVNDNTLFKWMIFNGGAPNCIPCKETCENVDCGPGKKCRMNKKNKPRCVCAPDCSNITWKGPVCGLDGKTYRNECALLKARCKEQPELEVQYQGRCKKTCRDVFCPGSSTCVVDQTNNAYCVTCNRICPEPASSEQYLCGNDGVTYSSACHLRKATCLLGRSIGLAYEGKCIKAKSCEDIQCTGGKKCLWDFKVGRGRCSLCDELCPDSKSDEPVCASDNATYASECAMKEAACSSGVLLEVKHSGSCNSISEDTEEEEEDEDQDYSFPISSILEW
Experiment [6] has as its target Fibroblast growth factor 2 (Homo sapiens) (UniProt P09038). Briefly: FGF2 binders on small-molecule microarrays, primary screen, biochemical, small-molecule microarray, 635/667 nm fluorescence (AID 1133). The conditions noted are these: small-molecule microarray binding, FGF2, fluorescence 635/667; higher = more signal.
Experiment [7] is described as follows: mitochondrial membrane potential change in A549 cells, profiling panel, cell-based, JC-1 fluorescence, basal, 24 h, 100 nL (AID 1138).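 Further: A549 lung adenocarcinoma cells under basal conditions with no added stimulus; test concentration not given here.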 The settings on record: higher = more signal.
Another experiment has as its system Lefty1. Briefly: Lefty1 binders on small-molecule microarrays, primary screen, biochemical, small-molecule microarray, 635/667 nm fluorescence (AID 1139). The conditions noted are these: small-molecule microarray binding, fluorescence 635/667; higher = more signal.
Experiment [8] deals with wheat germ agglutinin (Triticum aestivum), Alexa647-labelled. Briefly: wheat germ agglutinin binders on compound microarrays, profiling panel, artefact control for SMM control-protein annotation, biochemical, small-molecule microarray, 635/667 nm fluorescence (AID 1140).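 Further: score merges 667 nm feature emission with signal to noise over triplicate slides.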 The settings on record: WGA-A647 binding, 635 nm fluorescence, higher = more signal.
Experiment [9] deals with Luciferin 4-monooxygenase (Photinus pyralis) (UniProt P08659). Briefly: firefly luciferase enzyme inhibitors, primary screen, biochemical, luminescence, purified enzyme, 2006 set (AID 1141).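 Further: cell-free assay with purified firefly luciferase at 100 ng per well in PBS; test concentration not given here.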 The settings on record: SteadyGlo luminescence, 30 min, higher = more signal, called active from +8 up or from −8 down.
Luciferin 4-monooxygenase (Photinus pyralis), sequence (P08659 whole entry, looked up): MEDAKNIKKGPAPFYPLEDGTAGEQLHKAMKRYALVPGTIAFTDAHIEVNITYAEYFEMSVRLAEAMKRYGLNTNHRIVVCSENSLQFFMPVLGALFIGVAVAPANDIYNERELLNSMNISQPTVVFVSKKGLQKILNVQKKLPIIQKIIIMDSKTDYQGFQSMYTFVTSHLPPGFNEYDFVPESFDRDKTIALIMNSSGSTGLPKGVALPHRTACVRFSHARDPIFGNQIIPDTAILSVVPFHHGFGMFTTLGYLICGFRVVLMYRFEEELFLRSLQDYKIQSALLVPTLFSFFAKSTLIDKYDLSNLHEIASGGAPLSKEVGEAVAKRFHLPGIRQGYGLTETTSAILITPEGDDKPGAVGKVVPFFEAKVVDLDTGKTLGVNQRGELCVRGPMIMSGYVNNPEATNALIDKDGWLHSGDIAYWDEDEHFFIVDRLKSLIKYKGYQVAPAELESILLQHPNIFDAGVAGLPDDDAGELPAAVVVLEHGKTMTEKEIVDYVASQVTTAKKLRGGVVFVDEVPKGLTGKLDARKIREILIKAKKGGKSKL
Experiment [10] deals with Wnt5a (protein binding on small-molecule microarray). Briefly: Wnt5a binders on small-molecule microarray, primary screen, biophysical, 635/667 nm fluorescence (AID 1142).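 Further: fluorescence read at 667 nm with signal to noise per printed feature.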 The settings on record: 635 nm fluorescence, higher = more signal.
Experiment [11] in a line: cell viability in Huh7 cells, primary screen, cytotoxicity control for HCV replication inhibitor project, CellTiter-Glo luminescence, basal, 48 h (AID 1143).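 Further: Huh7 hepatoma cells carrying a hepatitis C replication reporter with no stimulus; test concentration not given here.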 The conditions noted are these: Huh7 HCV replicon, higher = more signal, called active from +8 up or from −8 down. (In ATP-based viability assays light output follows the ATP content of the culture.)
Experiment [12] in a line: P. aeruginosa biofilm formation inhibitors, primary screen, PAO1 strain, BacTiter-Glo luminescence, LB-PBS (AID 1144). The settings on record: 12 h, higher = more signal.
A short description of experiment [13]: CREB reporter modulators without forskolin, primary screen, cell-based, PC12, CRE-LacZ reporter, unstimulated (AID 1145). The settings on record: no forskolin, luminescence, 4.5 h, higher = more signal, called active from +8 up or from −8 down.
Experiment [14] in a line: CREB reporter modulators under forskolin, primary screen, cell-based, PC12, CRE-LacZ reporter, forskolin-stimulated (AID 1146).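 Further: PC12 cells with 6xCRE LacZ reporter stimulated by forskolin 10 µM; beta-galactosidase reporter signal reflecting CREB driven transcription.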 The conditions noted are these: luminescence, 4.5 h, higher = more signal, called active from +8 up or from −8 down.
Experiment [15] concerns the target Streptavidin (Streptomyces avidinii) (UniProt P22629). Briefly: streptavidin binders on small-molecule microarray, primary screen, artefact control for SMM compound annotation, biophysical, 635/667 nm fluorescence (AID 1147).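 Further: signal reflects streptavidin binding to arrayed compounds as a control protein.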 The settings on record: streptavidin binding, higher = more signal.
A short description of experiment [16]: small-molecule binders of probe aInhba, primary screen, biochemical, small-molecule microarray, 635/667 nm fluorescence (AID 1148).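 Further: score merges 667nm spot fluorescence with signal-to-noise for antibody binding to printed compounds.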 The conditions noted are these: higher = more signal.
Experiment [17] deals with Torsin-1A (Homo sapiens) (UniProt O14656). Briefly: torsin A binders from cell lysate, primary screen, small-molecule microarray, wild-type, 635/667 nm (AID 1149). The conditions noted are these: COS7 hTOR1A-WT lysate, 635 nm fluorescence, higher = more signal.
Torsin-1A (Homo sapiens), sequence (O14656 whole entry, looked up): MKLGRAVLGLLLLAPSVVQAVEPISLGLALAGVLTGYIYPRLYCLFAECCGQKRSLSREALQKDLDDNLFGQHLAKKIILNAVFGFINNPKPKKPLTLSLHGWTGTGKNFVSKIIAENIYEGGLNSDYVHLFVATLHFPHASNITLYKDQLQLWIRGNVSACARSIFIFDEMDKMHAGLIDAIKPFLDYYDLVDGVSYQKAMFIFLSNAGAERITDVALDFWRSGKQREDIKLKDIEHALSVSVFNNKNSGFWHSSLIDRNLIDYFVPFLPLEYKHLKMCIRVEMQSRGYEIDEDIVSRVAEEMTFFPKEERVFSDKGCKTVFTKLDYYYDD
Experiment [18] has the same target. Briefly: small-molecule binders of mutant TOR1A in lysate, primary screen, cell lysate, small-molecule microarray, COS7 lysate, 635/667 nm fluorescence (AID 1150).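 Further: score pools 667 nm emission and signal to noise measuring lysate protein binding.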 The conditions noted are these: COS7 hTOR1A mutant lysate, 635 nm fluorescence, higher = more signal.
Experiment [19] deals with Sonic hedgehog protein (Shh). Briefly: small-molecule binders of Shh protein, primary screen, biochemical, small-molecule microarray, 635/667 nm fluorescence (AID 1151).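 Further: Shh protein binding to compounds spotted on small-molecule microarray slides; score combines spot fluorescence intensity with signal-to-noise across triplicate slides.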 The settings on record: small-molecule microarray binding, 635 nm fluorescence; higher = more signal.

Fibroblast growth factor 2 (Homo sapiens), sequence (P09038 whole entry, looked up): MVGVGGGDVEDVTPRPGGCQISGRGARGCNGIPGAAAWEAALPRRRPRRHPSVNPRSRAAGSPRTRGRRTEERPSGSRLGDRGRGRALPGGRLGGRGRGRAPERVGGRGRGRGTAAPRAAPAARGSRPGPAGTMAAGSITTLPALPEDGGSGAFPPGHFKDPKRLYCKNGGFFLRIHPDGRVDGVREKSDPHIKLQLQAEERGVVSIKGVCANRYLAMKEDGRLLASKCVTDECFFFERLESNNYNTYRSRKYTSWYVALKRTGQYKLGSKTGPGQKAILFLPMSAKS
Streptavidin (Streptomyces avidinii), sequence (P22629 whole entry, looked up): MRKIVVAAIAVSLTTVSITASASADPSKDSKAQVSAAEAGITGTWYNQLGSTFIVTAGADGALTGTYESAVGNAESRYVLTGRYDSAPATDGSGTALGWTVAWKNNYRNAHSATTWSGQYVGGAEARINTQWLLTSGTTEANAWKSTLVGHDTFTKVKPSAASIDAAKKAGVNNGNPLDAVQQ

Consider `COc1ccc(O[C@H]2C=C[C@@H](c3ccccc3)O[C@@H]2COC(=O)CCC(C)=NOC(C)CN2CCCc3nc(C)c(C)cc32)cc1` (stereo not given in full), for which the composite z-score is 0.264 in experiment [1]; 1.11 in experiment [2]; 0.0304 in experiment [3]; 0.381 in [4]; 0.653 in experiment [5]; 0.584 in [6]. The composite z-score with Lefty1 is 0.901; in experiment [8] it was -0.028; in experiment [10] it was 0.162; in experiment [15], 0.629; in [16], -0.12; with Torsin-1A (Homo sapiens) [17] it was 0.0595. The composite z-score with Torsin-1A (Homo sapiens) [18] was 0.486; in experiment [19] it was 1.01. Further, the z-score in experiment [7] is 1.89; in experiment [9], 0.503 (inactive); in experiment [11], -0.61 (inactive); in [12], -0.34 (inactive); in experiment [13], 0.448 (inactive); in [14] it was -0.507 (inactive).

Regarding `CO[C@H]1COC(=O)[C@H](C)NC(=O)[C@@H](C)COC(=O)[C@H]2CCCN2C(=O)CC=C[C@H]1C`, the composite z-score in experiment [1] was -0.395; in experiment [2], 0.185; in experiment [3], 0.0089; in experiment [4], -0.157; in experiment [5] it was 0.593; in experiment [6] it was 0.806. Besides, the composite z-score in the experiment with Lefty1 was 0.632; in experiment [8] it was -0.375; in experiment [10] it was 0.139; in [15], -0.323; in [16] it was -0.121; with Torsin-1A (Homo sapiens) [17], -0.0249. The composite z-score was found to be 0.182 in the experiment with Torsin-1A (Homo sapiens) [18] and 1.4 in [19]. Moreover, the z-score in experiment [7] was -0.392; in experiment [9] it was 0.574 (inactive); in experiment [11], 0.191 (inactive); in experiment [12] it was -0.312 (inactive); in [13] it was -0.906 (inactive); in experiment [14], -0.432 (inactive).

As to `O=C1C=C[C@@H](O)[C@@H]2[C@@H]3C(=O)N(c4ccc(F)cc4F)C(=O)[C@@H]3CC[C@@H]12`, the composite z-score in [1] is -0.0956; in [2], 0.437; in experiment [3] it was 0.103; in experiment [4], 0.61; in experiment [5], 0.791; in experiment [6], 0.602. The composite z-score is 0.564 with Lefty1; 0.215 in [8]; 0.15 in experiment [10]; 0.275 in experiment [15]; -0.123 in [16]; 1.15 with Torsin-1A (Homo sapiens) [17]. For the same compound, the figures for the composite z-score (in the experiment with Torsin-1A (Homo sapiens) [18]; in experiment [19]) were 0.629 and 0.93, respectively. The z-score in experiment [7] is 0.784; in [9], -1.71 (inactive); in [11], -1.18 (inactive); in experiment [12], 0.0333 (inactive); in experiment [13], 0.332 (inactive); in [14], 0.41 (inactive).

For `COC(=O)CC=C[C@@H](C)[C@@H]1C=C[C@H](O)[C@@H](CO)O1`, the composite z-score in experiment [1] is -0.29; in [2] it was 0.392; in experiment [3], -0.281; in experiment [4], 0.201; in experiment [5], 1.04; in experiment [6], 0.413. For the same compound, the composite z-score with Lefty1 was 0.767; in [8] it was -0.375; in experiment [10], -0.27; in experiment [15] it was 0.89; in experiment [16] it was -0.163; with Torsin-1A (Homo sapiens) [17] it was 0.473. In addition, the composite z-score in the experiment with Torsin-1A (Homo sapiens) [18] turned out to be 0.448; in experiment [19], 0.495. Moreover, the z-score is 0.204 in [7]; -0.203 (inactive) in experiment [9]; 0.362 (inactive) in [11]; -0.159 (inactive) in experiment [12]; 0.648 (inactive) in experiment [13]; 1.03 (inactive) in [14].

In the case of `COc1ccc(O[C@H]2C=C[C@@H](c3ccccc3)O[C@@H]2CON=C(C)CCC(=O)OC[C@H]2O[C@H](c3ccccc3)C=C[C@@H]2Oc2ccc(OC)cc2)cc1`, the composite z-score in [1] was 0.704; in experiment [2], -2.01; in [3], -0.204; in experiment [4], -0.218; in experiment [5], -0.174; in experiment [6], -0.922. For the same compound, the composite z-score with Lefty1 was -0.162; in [8], -1.13; in experiment [10], -0.874; in [15] it was 0.204; in experiment [16] it was -0.0136; with Torsin-1A (Homo sapiens) [17], -2.42. In addition, the values for the composite z-score (in the experiment with Torsin-1A (Homo sapiens) [18]; in experiment [19]) were -1.43 and 2.02, respectively. Further, the z-score in experiment [7] was 0.0976; in experiment [9], 1.27 (inactive); in [11] it was -0.461 (inactive); in experiment [12], 0.107 (inactive); in experiment [13], -0.887 (inactive); in experiment [14], 0.593 (inactive).
